The supplement of paper PMC10849652
About 7,900 targets were measured; listed, in parts, are those with a hit and a random draw of the rest. About 0.6% of all pairs of compound and target were hits.

compound: c1cn2cc(-c3ccc4cn[nH]c4c3)nc(Nc3ccc(N4CCOCC4)cc3)c2n1 [entospletinib]; assay: log2 fold change, soluble protein after heating vs DMSO (PISA); higher = thermal stabilisation; K562 cells, 10 uM, 30 min; active = over 0.2 and 3.5 SD of the protein, either way, in both replicates (recomputed)
Method in brief: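 Quantification of soluble protein used TMTpro 16plex LC-MS/MS, with channel sums equalised. Samples were the supernatant after 21,000xg for 90 min of pooled aliquots from K562 cells (2×10^6 cells/mL) treated with 10 μM compound for 30 min, heated for 3 min over 48°C-58°C, and extracted in PBS with 0.5% NP-40 at 4°C. Values, from duplicates, describe thermal stability against control samples on a log2 fold-change scale.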

Sequence of UniProt P15586 (P15586 whole entry, looked up): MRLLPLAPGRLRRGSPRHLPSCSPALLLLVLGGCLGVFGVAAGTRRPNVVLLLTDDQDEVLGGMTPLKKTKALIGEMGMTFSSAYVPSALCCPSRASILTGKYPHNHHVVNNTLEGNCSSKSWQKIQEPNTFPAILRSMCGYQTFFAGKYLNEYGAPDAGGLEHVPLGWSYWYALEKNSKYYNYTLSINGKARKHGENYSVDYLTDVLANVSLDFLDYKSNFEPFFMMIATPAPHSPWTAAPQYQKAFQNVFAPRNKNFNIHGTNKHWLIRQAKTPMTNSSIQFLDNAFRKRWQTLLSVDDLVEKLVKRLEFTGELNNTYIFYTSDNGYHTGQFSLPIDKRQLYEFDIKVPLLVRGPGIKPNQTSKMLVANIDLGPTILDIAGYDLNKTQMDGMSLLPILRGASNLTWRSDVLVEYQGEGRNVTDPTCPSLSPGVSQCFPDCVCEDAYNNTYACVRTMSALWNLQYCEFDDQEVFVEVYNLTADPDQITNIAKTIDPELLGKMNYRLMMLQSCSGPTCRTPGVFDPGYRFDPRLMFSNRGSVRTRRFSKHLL
Sequence of UniProt Q86UX7 (Q86UX7 whole entry, looked up): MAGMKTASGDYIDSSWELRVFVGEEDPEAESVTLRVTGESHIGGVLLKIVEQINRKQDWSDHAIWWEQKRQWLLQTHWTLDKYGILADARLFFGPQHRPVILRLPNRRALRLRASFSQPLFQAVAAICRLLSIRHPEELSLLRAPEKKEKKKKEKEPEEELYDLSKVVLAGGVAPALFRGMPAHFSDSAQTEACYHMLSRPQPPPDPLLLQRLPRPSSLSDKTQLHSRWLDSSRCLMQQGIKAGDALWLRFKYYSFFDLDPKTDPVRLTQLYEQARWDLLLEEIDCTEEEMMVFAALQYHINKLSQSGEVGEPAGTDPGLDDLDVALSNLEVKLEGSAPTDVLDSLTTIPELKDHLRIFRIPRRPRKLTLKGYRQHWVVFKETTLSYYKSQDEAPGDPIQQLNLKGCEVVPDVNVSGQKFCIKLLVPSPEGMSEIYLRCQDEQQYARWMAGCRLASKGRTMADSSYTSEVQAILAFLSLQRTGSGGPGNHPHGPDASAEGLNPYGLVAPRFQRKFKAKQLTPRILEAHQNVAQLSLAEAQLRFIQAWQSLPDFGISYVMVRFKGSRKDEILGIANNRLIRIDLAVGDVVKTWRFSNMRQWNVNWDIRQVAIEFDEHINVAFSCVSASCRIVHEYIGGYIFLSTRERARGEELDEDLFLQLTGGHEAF
Sequence of UniProt Q14527 (Q14527 whole entry, looked up): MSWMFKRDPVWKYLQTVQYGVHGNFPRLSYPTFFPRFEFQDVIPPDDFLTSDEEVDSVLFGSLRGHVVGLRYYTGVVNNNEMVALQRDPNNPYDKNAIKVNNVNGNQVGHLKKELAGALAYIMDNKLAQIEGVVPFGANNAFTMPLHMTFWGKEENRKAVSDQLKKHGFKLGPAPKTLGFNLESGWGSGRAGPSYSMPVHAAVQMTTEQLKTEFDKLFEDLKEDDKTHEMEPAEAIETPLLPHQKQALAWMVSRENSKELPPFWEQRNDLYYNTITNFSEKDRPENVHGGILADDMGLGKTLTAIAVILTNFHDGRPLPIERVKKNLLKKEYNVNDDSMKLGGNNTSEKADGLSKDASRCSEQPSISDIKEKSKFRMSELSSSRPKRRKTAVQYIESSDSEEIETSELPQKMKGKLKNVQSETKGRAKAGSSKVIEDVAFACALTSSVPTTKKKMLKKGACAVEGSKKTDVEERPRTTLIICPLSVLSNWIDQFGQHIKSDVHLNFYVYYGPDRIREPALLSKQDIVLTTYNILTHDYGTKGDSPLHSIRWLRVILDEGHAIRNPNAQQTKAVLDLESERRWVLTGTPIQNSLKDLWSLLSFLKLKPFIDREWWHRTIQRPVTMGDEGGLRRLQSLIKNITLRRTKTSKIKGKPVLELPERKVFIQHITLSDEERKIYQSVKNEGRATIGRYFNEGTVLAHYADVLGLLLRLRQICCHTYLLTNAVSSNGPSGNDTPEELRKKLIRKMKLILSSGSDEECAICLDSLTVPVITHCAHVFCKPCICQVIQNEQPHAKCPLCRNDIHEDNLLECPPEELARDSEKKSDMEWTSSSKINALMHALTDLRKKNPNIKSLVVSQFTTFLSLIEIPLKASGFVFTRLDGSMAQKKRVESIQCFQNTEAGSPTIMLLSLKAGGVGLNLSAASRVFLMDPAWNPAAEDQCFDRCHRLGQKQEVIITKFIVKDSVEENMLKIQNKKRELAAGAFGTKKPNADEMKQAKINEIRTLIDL
Sequence of UniProt O76003 (O76003 whole entry, looked up): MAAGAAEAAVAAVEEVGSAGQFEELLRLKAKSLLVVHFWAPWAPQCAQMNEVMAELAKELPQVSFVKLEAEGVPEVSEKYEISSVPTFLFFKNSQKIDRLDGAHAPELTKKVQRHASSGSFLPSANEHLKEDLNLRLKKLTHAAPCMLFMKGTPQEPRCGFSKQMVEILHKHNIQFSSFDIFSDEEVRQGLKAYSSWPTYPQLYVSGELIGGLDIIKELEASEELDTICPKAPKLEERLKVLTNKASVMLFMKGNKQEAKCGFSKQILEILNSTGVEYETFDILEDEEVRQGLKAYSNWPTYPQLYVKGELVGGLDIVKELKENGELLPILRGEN
Sequence of UniProt P48507 (P48507 whole entry, looked up): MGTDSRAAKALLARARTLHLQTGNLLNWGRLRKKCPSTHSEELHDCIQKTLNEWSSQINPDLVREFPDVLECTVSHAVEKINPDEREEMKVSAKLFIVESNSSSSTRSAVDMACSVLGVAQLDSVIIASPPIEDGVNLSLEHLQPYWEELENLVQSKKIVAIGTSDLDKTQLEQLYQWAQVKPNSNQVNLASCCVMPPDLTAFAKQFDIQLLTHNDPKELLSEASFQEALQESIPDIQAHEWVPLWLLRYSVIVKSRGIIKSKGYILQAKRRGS
Sequence of UniProt P07686 (P07686 whole entry, looked up): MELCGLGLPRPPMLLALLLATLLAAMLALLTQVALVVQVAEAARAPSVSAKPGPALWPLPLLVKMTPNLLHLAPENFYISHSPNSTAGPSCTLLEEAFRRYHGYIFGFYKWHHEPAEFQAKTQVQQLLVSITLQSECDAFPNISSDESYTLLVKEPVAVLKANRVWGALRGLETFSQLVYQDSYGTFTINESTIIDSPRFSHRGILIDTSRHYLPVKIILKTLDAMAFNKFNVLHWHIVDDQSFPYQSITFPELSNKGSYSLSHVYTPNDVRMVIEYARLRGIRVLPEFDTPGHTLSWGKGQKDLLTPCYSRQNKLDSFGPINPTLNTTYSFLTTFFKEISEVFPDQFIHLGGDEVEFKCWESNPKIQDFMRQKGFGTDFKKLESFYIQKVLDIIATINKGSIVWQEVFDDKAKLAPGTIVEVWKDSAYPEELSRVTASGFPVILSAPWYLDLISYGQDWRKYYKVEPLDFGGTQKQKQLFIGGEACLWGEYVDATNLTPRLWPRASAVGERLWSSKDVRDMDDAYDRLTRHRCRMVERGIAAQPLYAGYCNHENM
Sequence of UniProt Q8N9F7 (Q8N9F7 whole entry, looked up): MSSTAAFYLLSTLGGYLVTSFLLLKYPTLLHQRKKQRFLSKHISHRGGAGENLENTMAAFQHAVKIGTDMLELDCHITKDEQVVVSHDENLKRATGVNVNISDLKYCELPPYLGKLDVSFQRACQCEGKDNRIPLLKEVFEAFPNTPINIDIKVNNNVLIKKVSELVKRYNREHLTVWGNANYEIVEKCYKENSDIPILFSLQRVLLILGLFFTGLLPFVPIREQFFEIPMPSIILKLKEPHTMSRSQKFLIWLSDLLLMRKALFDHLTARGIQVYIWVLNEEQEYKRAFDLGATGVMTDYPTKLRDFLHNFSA
Sequence of UniProt Q9BUJ2 (Q9BUJ2 whole entry, looked up): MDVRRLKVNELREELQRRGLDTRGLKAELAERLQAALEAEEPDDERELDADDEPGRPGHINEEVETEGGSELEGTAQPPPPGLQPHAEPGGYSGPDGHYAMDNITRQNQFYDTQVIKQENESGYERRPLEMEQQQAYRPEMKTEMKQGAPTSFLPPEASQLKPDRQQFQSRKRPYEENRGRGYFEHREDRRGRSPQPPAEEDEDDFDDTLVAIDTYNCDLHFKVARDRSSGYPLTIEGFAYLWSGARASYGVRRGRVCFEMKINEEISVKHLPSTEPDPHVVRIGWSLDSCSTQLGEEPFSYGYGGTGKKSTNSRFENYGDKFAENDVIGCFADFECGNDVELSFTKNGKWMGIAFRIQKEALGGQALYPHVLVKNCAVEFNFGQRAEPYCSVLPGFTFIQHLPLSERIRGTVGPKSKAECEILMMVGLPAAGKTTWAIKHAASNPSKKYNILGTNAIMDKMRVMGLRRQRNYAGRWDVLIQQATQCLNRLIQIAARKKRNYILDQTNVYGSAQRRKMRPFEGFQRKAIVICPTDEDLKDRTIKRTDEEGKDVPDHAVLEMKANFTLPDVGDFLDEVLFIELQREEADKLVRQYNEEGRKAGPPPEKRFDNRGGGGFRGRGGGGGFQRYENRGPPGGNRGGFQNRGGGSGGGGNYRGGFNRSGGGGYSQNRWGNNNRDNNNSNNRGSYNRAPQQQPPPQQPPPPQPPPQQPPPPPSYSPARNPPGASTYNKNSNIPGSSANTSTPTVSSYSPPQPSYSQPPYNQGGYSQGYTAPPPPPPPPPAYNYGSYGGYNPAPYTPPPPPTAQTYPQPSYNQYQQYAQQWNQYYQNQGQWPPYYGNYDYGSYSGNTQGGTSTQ
Sequence of UniProt Q03013 (Q03013 whole entry, looked up): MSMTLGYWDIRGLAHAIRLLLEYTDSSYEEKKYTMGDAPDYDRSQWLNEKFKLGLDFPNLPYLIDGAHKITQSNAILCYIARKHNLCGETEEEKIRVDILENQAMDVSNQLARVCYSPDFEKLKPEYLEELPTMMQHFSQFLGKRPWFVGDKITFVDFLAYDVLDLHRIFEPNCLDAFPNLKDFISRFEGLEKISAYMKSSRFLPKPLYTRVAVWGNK
Sequence of UniProt P60520 (P60520 whole entry, looked up): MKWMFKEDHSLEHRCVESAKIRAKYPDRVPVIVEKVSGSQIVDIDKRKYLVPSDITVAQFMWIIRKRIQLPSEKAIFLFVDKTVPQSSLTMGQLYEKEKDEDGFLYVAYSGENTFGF
Sequence of UniProt P63218 (P63218 whole entry, looked up): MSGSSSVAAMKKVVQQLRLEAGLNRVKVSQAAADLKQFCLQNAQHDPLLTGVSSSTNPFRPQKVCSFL

log2 fold change, inactive:
IGF2BP2 (UniProt Q9Y6M1) 0.24
HDAC2 (UniProt Q92769) 0
HDHD2 (UniProt Q9H0R4) -0.069
FNTB (UniProt P49356) -0.143
GLB1 (UniProt P16278) 0.022
GBA2 (UniProt Q9HCG7) -0.108
GTF2E1 (UniProt P29083) -0.048
GNS (UniProt P15586) 0.002
GCLM (UniProt P48507) 0.012
FERMT3 (UniProt Q86UX7) -0.005
HNRNPUL1 (UniProt Q9BUJ2) -0.029
GCDH (UniProt Q92947) -0.026
HOMER1 (UniProt Q86YM7) 0.056
HLTF (UniProt Q14527) 0.045
HSD17B12 (UniProt Q53GQ0) -0.015
GLIPR2 (UniProt Q9H4G4) 0.055
HBQ1 (UniProt P09105) 0.001
GABARAPL2 (UniProt P60520) -0.032
HEXB (UniProt P07686) -0.026
H2AFX (UniProt P16104) -0.005
GNAI3 (UniProt P08754) 0.038
HNRNPH1 (UniProt P31943) 0.108
GDPD1 (UniProt Q8N9F7) 0.04
GUK1 isoform 2 (UniProt Q16774) 0.093
GSK3B isoform 2 (UniProt P49841) -0.028
GLS isoform 3 (UniProt O94925) -0.055
HNRNPUL1 (UniProt M0R247) -0.056
HEATR3 (UniProt Q7Z4Q2) 0
GAB2 (UniProt Q9UQC2) 0.046
FBXO42 (UniProt Q6P3S6) -0.049
GLRX3 (UniProt O76003) 0.001
GSTM4 (UniProt Q03013) 0.036
FKBP4 (UniProt Q02790) -0.019
GNG5 (UniProt P63218) 0.062
HP1BP3 (UniProt Q5SSJ5) 0.014
HNRNPK isoform 3 (UniProt P61978) 0.003
H2AZ1 (UniProt P0C0S5) -0.001
HNRNPK isoform 2 (UniProt P61978) 0.064
FCHO1 (UniProt O14526) -0.059
